The values below come from PubChem BioAssay.

Assay [1] can be described thus: antimalarial activity against Dd2 strain (AID 2302;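 active means growth inhibition above 50% at the single 2 µM test dose, taken to imply half-maximal potency below 2 µM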;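 further: 0% = DMSO untreated growth and 100% = chloroquine plus artemisinin killed control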). The note with it: P. falciparum Dd2 in RBCs, LDH growth readout, 72 h; at 2 µM; active compounds read high.
Assay [2] is described as follows: HepG2 cytotoxicity, primary screen, cytotoxicity control for P. falciparum antimalarial project, cell-based, ATP luminescence (AID 2303;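 active means inhibition above 50%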;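 further: 0% = DMSO wells and 100% = digitonin-killed cells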). The note with it: HepG2 viability, 24-48 h, at 10 µM, active compounds read high.
Assay [3] concerns the target L-lactate dehydrogenase (Plasmodium falciparum (isolate CDC / Honduras)) (UniProt Q27743). The experiment in a line: PfLDH activity inhibition – cell lysate, 3D7 strain, counter-screen for P. falciparum growth inhibition project (AID 2304).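 Further: 0% = vehicle and 100% = reference inhibitor.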 The note with it: P. falciparum 3D7 crude extract, LDH APAD/NBT absorbance; at 2 µM; active compounds read high. In general terms: Counterscreens check selectivity or assay interference.

A short description of assay [4]: inhibition of 3D7 malaria parasite growth – strain 3D7 (AID 2306).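 Further: 0% = DMSO wells and 100% = chloroquine plus artemisinin control wells.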 The note with it: P. falciparum 3D7 erythrocytic growth, LDH absorbance, 72 h; at 2 µM; active compounds read high.
In assay [5] the target is Calcium-dependent protein kinase 1 (Plasmodium falciparum (isolate 3D7)) (UniProt P62344). Kind of assay: PfCDPK1 kinase inhibitors, biochemical, TCAMS library (AID 1159585; cut-off not given, nearly all actives have IC50 up to about 0.98 µM;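 further: inhibitors leave more ATP so luminescence rises with inhibition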). The conditions noted are these: recombinant PfCDPK1, Kinase-Glo ATP depletion luminescence. In general terms: Kinase-Glo reads ATP consumption through a luciferase reaction.
Calcium-dependent protein kinase 1 (Plasmodium falciparum (isolate 3D7)), sequence (P62344 whole entry, looked up): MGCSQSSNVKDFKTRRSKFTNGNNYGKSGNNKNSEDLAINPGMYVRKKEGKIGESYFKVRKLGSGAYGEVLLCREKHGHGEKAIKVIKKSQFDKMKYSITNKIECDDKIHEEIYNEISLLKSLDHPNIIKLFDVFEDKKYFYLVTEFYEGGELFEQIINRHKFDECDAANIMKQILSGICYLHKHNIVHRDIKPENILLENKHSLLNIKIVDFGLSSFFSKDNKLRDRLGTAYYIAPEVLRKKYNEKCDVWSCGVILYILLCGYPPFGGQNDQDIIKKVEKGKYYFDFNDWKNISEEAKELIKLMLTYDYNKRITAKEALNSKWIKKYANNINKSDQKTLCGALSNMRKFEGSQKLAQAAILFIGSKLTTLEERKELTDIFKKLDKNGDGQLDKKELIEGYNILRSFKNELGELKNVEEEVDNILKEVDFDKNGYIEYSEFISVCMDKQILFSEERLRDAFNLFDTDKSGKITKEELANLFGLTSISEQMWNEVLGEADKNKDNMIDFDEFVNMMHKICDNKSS
For assay [6], the target named is Plasmodium falciparum protein kinase 6 (PK6, PF3D7_1337100) (UniProt Q8IDW1). The experiment in a line: PfPK6 kinase inhibitors, biochemical, TCAMS library (AID 1159586). The conditions noted are these: recombinant PfPK6, Kinase-Glo ATP depletion luminescence.
Plasmodium falciparum protein kinase 6 (PK6, PF3D7_1337100), sequence (Q8IDW1 1-305): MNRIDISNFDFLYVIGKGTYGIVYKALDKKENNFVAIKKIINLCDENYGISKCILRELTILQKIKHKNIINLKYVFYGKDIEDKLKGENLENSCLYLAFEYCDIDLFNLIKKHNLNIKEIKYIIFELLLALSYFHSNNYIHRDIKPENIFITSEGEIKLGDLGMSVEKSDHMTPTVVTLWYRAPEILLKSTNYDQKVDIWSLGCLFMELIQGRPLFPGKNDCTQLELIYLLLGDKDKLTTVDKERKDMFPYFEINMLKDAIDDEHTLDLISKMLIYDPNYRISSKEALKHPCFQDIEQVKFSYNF
Assay [7] addresses Protein kinase 7 (PK7), Plasmodium falciparum 3D7 (PF3D7_0213400) (UniProt Q7YTF7). The experiment in a line: inhibition of Plasmodium PK7 catalytic activity – biochemical, TCAMS antimalarial set, Kinase-Glo luminescence (AID 1159587). The note with it: recombinant PfPK7, Kinase-Glo ATP depletion luminescence.
The target of assay [8] is Calcium-dependent protein kinase 4 (Plasmodium falciparum (isolate 3D7)) (UniProt Q8IBS5). The experiment in a line: PfCDPK4 kinase inhibitors, biochemical, TCAMS library (AID 1159588; cut-off not given, nearly all actives have IC50 up to about 0.91 µM). The conditions noted are these: recombinant PfCDPK4, Kinase-Glo ATP depletion luminescence.
Calcium-dependent protein kinase 4 (Plasmodium falciparum (isolate 3D7)), sequence (Q8IBS5 whole entry, looked up): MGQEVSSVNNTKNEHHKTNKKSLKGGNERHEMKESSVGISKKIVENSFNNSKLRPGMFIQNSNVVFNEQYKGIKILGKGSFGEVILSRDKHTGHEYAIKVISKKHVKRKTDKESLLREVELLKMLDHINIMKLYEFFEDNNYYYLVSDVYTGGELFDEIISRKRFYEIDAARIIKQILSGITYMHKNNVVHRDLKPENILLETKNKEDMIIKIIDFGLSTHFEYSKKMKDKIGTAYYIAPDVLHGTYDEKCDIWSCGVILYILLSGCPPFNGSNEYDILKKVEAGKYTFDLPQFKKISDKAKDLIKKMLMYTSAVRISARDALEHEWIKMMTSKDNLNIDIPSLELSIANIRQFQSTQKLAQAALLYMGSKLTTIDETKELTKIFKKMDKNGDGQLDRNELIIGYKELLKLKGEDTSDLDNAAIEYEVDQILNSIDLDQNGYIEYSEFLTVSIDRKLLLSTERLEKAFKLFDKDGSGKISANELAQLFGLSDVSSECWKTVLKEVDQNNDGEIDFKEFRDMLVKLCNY

A number with no mark means an inactive call. For part of these data: Measured potencies and affinities stand elsewhere. Activity calls are given as the source filed them. Unless noted, how the calls were made is not given here.

Protein kinase 7 (PK7), Plasmodium falciparum 3D7 (PF3D7_0213400), sequence (Q7YTF7 1-343): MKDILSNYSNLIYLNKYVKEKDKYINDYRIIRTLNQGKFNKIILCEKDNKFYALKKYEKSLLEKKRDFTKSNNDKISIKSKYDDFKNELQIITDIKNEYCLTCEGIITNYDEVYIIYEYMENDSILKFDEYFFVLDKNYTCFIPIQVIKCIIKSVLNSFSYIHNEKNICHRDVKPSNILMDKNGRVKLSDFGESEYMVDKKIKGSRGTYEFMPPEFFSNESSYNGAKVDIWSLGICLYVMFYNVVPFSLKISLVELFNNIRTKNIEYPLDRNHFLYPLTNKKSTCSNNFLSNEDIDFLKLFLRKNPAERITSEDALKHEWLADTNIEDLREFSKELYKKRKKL
L-lactate dehydrogenase (Plasmodium falciparum (isolate CDC / Honduras)), sequence (Q27743 whole entry, looked up): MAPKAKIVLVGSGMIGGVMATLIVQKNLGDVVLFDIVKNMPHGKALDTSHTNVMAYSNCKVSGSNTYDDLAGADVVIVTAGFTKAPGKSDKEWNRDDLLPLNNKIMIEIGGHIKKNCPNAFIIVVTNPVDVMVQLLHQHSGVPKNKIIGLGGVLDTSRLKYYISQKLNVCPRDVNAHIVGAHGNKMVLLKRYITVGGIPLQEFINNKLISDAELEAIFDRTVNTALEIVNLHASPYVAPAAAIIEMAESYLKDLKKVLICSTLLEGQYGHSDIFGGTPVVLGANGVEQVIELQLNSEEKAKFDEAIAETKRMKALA

Turning to `O=C(OCc1ccccc1)N1CCc2c([nH]c3ccccc23)C1CCC(F)(F)F` (stereo not drawn), the growth inhibition in assay [1] was 81% (active); in assay [4], 94% (active). Moreover, the inhibition (usually the change of the read-out against control, counted positive when it falls) in assay [2] was 0%; in assay [3] it was 3%. Moreover, the outcome in assay [5], in assay [6], in assay [7] and in assay [8] was inactive.
On to `COc1cc2c(cc1C(F)(F)F)N(C(=O)Nc1cc(OC(F)(F)F)cc(-c3cccnc3)c1)CC2`, for which the growth inhibition in assay [1] was 49%; in assay [4], 100% (active). Also, the inhibition was 55% (active) in assay [2] and -3% in assay [3]. Also, the outcome in assay [5], in assay [6], in assay [7] and in assay [8] was inactive.
For `c1ccc(C(c2ccccc2)N2CCC(NCc3ccc(OCCCN4CCCCC4)cc3)CC2)cc1`, the growth inhibition in assay [1] was 101% (active); in assay [4], 100% (active). Besides, the inhibition is 74% (active) in assay [2] and 4% in assay [3]. For the same molecule, the result in assay [5], in assay [6], in assay [7] and in assay [8] was inactive.
Consider `O=C(Nc1ccc(OC2CCN(Cc3ccc(F)cc3)C2)c(Cl)c1)c1ccccc1` (stereo not drawn), for which the growth inhibition was 86% (active) in assay [1] and 91% (active) in assay [4]. In addition, the inhibition was 11% in assay [2] and 0% in assay [3]. In addition, the outcome in assay [5], in assay [6], in assay [7] and in assay [8] was inactive.
As to `COc1cccc(CNC(=O)NC2CCN(c3ccnc(Nc4cc(OC)c(OC)c(OC)c4)n3)C2)c1` (stereo not drawn), the growth inhibition in assay [1] was 84% (active); in assay [4] it was 93% (active). For the same molecule, the inhibition was 15% in assay [2] and -6% in assay [3]. Further, the result in assay [5], in assay [6], in assay [7] and in assay [8] was inactive.
Take `O=c1cc(NCCCNC2CCOc3c(Cl)cc(Cl)cc32)[nH]c2ccccc12` (stereo not drawn): the growth inhibition in assay [1] was 88% (active); in assay [4], 100% (active). Moreover, the inhibition is -7% in assay [2] and -3% in assay [3]. For the same molecule, the result in assay [5], in assay [6], in assay [7] and in assay [8] was inactive.
On to `CN1CCCc2cc(NC(=O)C=Cc3ccc(-c4ccc(F)cc4F)o3)ccc2C1`, for which the growth inhibition in assay [1] was 27%; in assay [4], 90% (active). Further, the inhibition is 5% in assay [2] and 4% in assay [3]. Besides, the outcome in assay [5], in assay [6], in assay [7] and in assay [8] was inactive.
As to `COc1cc(Cc2cnc(N)nc2N)cc(CC(C)O)c1O` (stereo not drawn), the values for the growth inhibition in assay [1] and in assay [4] were 2% and 93% (active), respectively. The inhibition in assay [2] and in assay [3] was -2% in each case. For the same molecule, the outcome in assay [5], in assay [6], in assay [7] and in assay [8] was inactive.
For the molecule `Fc1ccc(-c2nc(NCc3cccc(C(F)(F)F)c3)nn2-c2cccc(C(F)(F)F)c2)cc1C(F)(F)F`, the values for the growth inhibition in assay [1] and in assay [4] were 58% (active) and 90% (active), respectively. Also, the inhibition in assay [2] is 2%; in assay [3], -5%. The result in assay [5], in assay [6], in assay [7] and in assay [8] was inactive.
`CCCCCCCn1c2c(c(=N)c3c1CCC3)CCCC2`: the growth inhibition in assay [1] and in assay [4] was 98% (active) each time. For the same molecule, the inhibition in assay [2] is 46%; in assay [3], 1%. For the same molecule, the outcome in assay [5], in assay [6], in assay [7] and in assay [8] was inactive.
In the case of `CCn1c2ccccc2c2cc(Cc3cnc(N)nc3N)ccc21`, the growth inhibition in assay [1] is -2%; in assay [4], 94% (active). The results for the inhibition in assay [2] and in assay [3] were 28% and 5%, respectively. In addition, the outcome in assay [5], in assay [6], in assay [7] and in assay [8] was inactive.
As to `c1ccc(CN2CCCN(c3ccc4c(c3)CCN(Cc3ccc(-c5ncc[nH]5)cc3)CC4)CC2)cc1`, the growth inhibition in assay [1] is 73% (active); in assay [4] it was 100% (active). Also, the results for the inhibition in assay [2] and in assay [3] were 6% and 2%, respectively. Moreover, the outcome in assay [5], in assay [6], in assay [7] and in assay [8] was inactive.
For the molecule `CCOc1cc2ncnc(Nc3ccc(OCc4ccccc4F)c(Cl)c3)c2cc1OCC`, the growth inhibition in assay [1] is 74% (active); in assay [4], 101% (active). The inhibition was 4% in assay [2] and -2% in assay [3]. Further, the outcome in assay [5], in assay [6], in assay [7] and in assay [8] was inactive.
`CCCNC(=O)C1Cc2c([nH]c3cc(Br)ccc23)C2(CCN(CCc3ccccc3)CC2)N1` (stereo not drawn): the growth inhibition in assay [1] is 26%; in assay [4] it was 92% (active). Also, the inhibition in assay [2] is 15%; in assay [3] it was -1%. Moreover, the outcome in assay [5], in assay [6], in assay [7] and in assay [8] was inactive.
For `CC(C)(C)c1ccc(NC(=O)c2cccc(CN3CCN(Cc4cccc(O)c4)CC3)c2)cc1`, the values for the growth inhibition in assay [1] and in assay [4] were 3% and 92% (active), respectively. The inhibition in assay [2] is 28%; in assay [3], -2%. The outcome in assay [5], in assay [6], in assay [7] and in assay [8] was inactive.
As to `CC(C)[C@H](NC(=O)NC1CCC(CCN2[C@@H]3CC[C@H]2CC(OC(=O)C(CO)c2ccccc2)C3)CC1)C(O)(c1ccccc1)c1ccccc1` (stereo partly drawn), the values for the growth inhibition in assay [1] and in assay [4] were 4% and 90% (active), respectively. Further, the inhibition in assay [2] was 17%; in assay [3], 1%. In addition, the outcome in assay [5], in assay [6], in assay [7] and in assay [8] was inactive.
As to `COc1cc(CNCCCNc2cc(=O)c3ccccc3[nH]2)c2c(c1)C(C)CN2C(=O)OC(C)(C)C` (stereo not drawn), the growth inhibition in assay [1] is 87% (active); in assay [4] it was 96% (active). Further, the results for the inhibition in assay [2] and in assay [3] were -5% and 2%, respectively. Moreover, the result in assay [5], in assay [6], in assay [7] and in assay [8] was inactive.
Consider `O=C(NCCN1Cc2ccccc2C1=O)c1ccc(Oc2ccc(C(=O)NCCN3Cc4ccccc4C3=O)cc2)cc1`, for which the values for the growth inhibition in assay [1] and in assay [4] were 95% (active) and 99% (active), respectively. For the same molecule, the inhibition in assay [2] is 27%; in assay [3], -1%. Besides, the result in assay [5], in assay [6], in assay [7] and in assay [8] was inactive.
For `CC(=O)Nc1nnc(SCc2c(C)cc(C(C)(C)C)cc2C)s1`, the values for the growth inhibition in assay [1] and in assay [4] were 91% (active) and 98% (active), respectively. Further, the values for the inhibition in assay [2] and in assay [3] were 3% and -4%, respectively. For the same molecule, the result in assay [5], in assay [6], in assay [7] and in assay [8] was inactive.
Consider `O=C(Nc1cccc(-c2csc(-c3nc4ccccc4[nH]3)c2)c1)c1cccnc1`, for which the growth inhibition in assay [1] was 45%; in assay [4], 98% (active). In addition, the inhibition is 18% in assay [2] and -5% in assay [3]. Besides, the result in assay [5], in assay [6], in assay [7] and in assay [8] was inactive.
`CN1CCN(c2ccnc3ccc(NC(=O)Nc4ccc5c(c4)CCC5=O)cc23)CC1`: the growth inhibition was 67% (active) in assay [1] and 100% (active) in assay [4]. Further, the figures for the inhibition in assay [2] and in assay [3] were 8% and 0%, respectively. In addition, the outcome in assay [5], in assay [6], in assay [7] and in assay [8] was inactive.
